Rin1-Abl PPI inh – inhibitors of human Rin1-Abl protein interaction; P00519+Q13671; TR-FRET Rin1/Abl binding, biochemical; inhibition, % at 7.35 µM; 360,000 compounds, 0.4% hits; AID 588664; in the data active = inhibition above about 5%, passing the limit was not always enough
pPAFAH FP inh – inhibitors of human plasma PAF acetylhydrolase (pPAFAH); 330,000 compounds, 1.5% hits; Q13093; inhibition, % at 3.39 µM; AID 463082; recombinant pPAFAH, FP-rhodamine probe fluorescence polarization;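 active = inhibition above the mean inhibition across the screen plus 3 SD, cut at about 25% in these data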;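 note: inhibitors block binding of the rhodamine activity-based probe so polarization drops; 0% = enzyme with DMSO and 100% = wells lacking pPAFAH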
PAFAH1B3 FP inh – inhibitors of human PAFAH1B3 | Q15102 | recombinant PAFAH1B3, FP-rhodamine probe, fluorescence polarization | inhibition, % at 3.39 µM | 340,000 compounds, 0.28% hits;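 active = inhibition above the screen-wide average of all tested compounds plus 3 SD, cut at about 25% in these data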;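 note: 0% = enzyme with DMSO only and 100% = wells lacking PAFAH1B3 protein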
PAFAH2 inh – PAFAH2 (human) inhibition. Q99487. recombinant PAFAH2, FP-rhodamine activity probe, fluorescence polarization. inhibition, % at 3.39 µM. 340,000 compounds, 0.99% hits;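 active = inhibition above the mean over all tested compounds plus 3 SD, cut at about 30% in these data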;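 note: inhibitors block probe labeling of enzyme so polarization drops; 0% = enzyme with DMSO and 100% = wells lacking PAFAH2 protein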
eLon inh – E. coli protease La inhibition | inhibition, % at 7.94 µM | P0A9M0 | purified E. coli Lon protease, fluorescence polarization | 360,000 compounds, 0.42% hits; in the data active = inhibition above about 13%, passing the limit was not always enough;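 note: 0% = enzyme with probe and DMSO and 100% = no enzyme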
PAFAH1B2 FP inh – blocks human PAF acetylhydrolase 1b catalytic subunit 2. P68402. recombinant PAFAH1B2, FP-rhodamine activity probe, fluorescence polarization. inhibition, % at 3.39 µM. 340,000 compounds, 1.2% hits. AID 492953;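 active = inhibition above the mean of all tested compounds plus 3 SD, cut at about 24% in these data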;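 note: 0% = enzyme with DMSO and 100% = wells lacking PAFAH1B2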
eLon confirm – confirmation of E. coli Lon protease inhibitors; inhibition, % at 7.94 µM; AID 602230; purified E. coli Lon, fluorescence polarization; shares compounds with eLon inh; 1,400 compounds, 31% hits; in the data active = inhibition above about 16%;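 note: 0% = enzyme with probe and DMSO and 100% = no enzyme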
Active calls of the source: *; · = not tested or not shown; + = active, no number. Compounds with a hit are over-represented: about 3.1% of the library has one in this group of screens.

SMILES	Rin1-Abl PPI inh	pPAFAH FP inh	PAFAH1B3 FP inh	PAFAH2 inh	eLon inh	PAFAH1B2 FP inh	eLon confirm
CCC(c1nnc(SC(C)C(=O)NC2CC2)n1-c1ccc(OC)cc1)N(C)C (configuration not stated)	-1	-2	12	4	19*	5	4
COc1ccc(C)cc1S(=O)(=O)N(C)CC(=O)NCc1ccccn1	5	9	6	1	7	3	·
COc1ccc(C(=O)OCC(=O)Nc2ccc(F)c(F)c2)cc1OC	-3	30*	3	82*	14*	-2	-4
COc1cccc(NC(=O)CN(C)C(=O)c2ccc3c(c2)CC(c2ccccc2)OC3=O)c1 (configuration not stated)	2	2	3	0	-13	4	·
O=C(CC[C@H]1O[C@@H](n2cnc3c(NC(=O)c4ccccc4)ncnc32)[C@H](O)[C@@H]1O)NCC1CCCCC1	2	·	·	·	-2	·	·
COc1ccc2nc3ccccc3[n+]([O-])c2c1	-8	·	-1	1	194*	5	138*
Cc1ncc([N+](=O)[O-])n1CC(=O)Nc1cccc(C(F)(F)F)c1	-4	1	6	-1	29*	0	-91
O=C(CSc1nc2ccccc2o1)NC(=O)NCc1ccccc1	1	-1	7	-3	11	-26	·
CCN(C(=O)c1coc(=O)c(Br)c1)c1ccc2c(c1)OCO2	-1	6	2	-1	21*	0	4
CCC(=O)NC(c1cc(Cl)c2ccccc2c1O)C1CC1 (configuration not stated)	3	3	0	4	21*	-7	-6
O=C1CCc2cc(S(=O)(=O)N3CCN(c4cccc(Cl)c4)CC3)ccc2N1	5	4	9	5	-12	-1	·
COC(=O)c1c(C(=O)OC)c2n(c1C)Cc1ccccc1C2	1	-5	10	0	123*	6	-36
Cc1ccc(S(=O)(=O)NNC(=O)Nc2cccc(C)c2C)c(C)c1	2	6	-5	2	21*	3	2
Clc1cccc(-c2nc3ccc(Cl)cn3c2Cc2ccsc2)c1	2	·	·	·	20*	·	113*
CCN(CC)C(=O)CSc1nnc2nnc3cc(OC)ccc3n12	-7	4	·	·	132*	·	118*
Cc1ccccc1CN1CCC(N2CCC(C(=O)NCC3CCCO3)CC2)CC1 (configuration not stated)	0	8	8	5	-2	-2	·
O=C(CCC(=O)N1CCN(S(=O)(=O)c2ccccc2Cl)CC1)c1ccccc1	0	·	10	17	3	2	·
Cc1cc(Br)cn2c(Cc3ccsc3)c(-c3ccc(Cl)cc3)nc12	1	·	·	·	17*	·	30*
O=CNCc1nc2ccccc2n1CCc1ccccc1	-1	-1	9	2	-6	7	·
O=C(c1cnccn1)N1CCN(S(=O)(=O)c2ccc3ccccc3c2)CC1	-5	4	10	0	20*	2	1
C[C@H](CO)N1C[C@H](C)[C@H](CN(C)C(=O)Nc2cccc(F)c2)Oc2cc(C#CC3(O)CCCC3)ccc2S1(=O)=O	1	·	·	·	13*	·	-2
CCOC(=O)C1=C(COC(=O)c2c(OC)cccc2OC)NC(=O)NC1C (configuration not stated)	0	-8	2	-4	-4	0	·
CCn1cnc2cc(NCc3ccc(C)cc3)ccc21	6	4	4	-5	117*	7	1
C=CCOn1c(=O)c(-c2cc3ccccc3o2)[n+]([O-])c2ccccc21	-2	6	4	7	17*	1	-213
O=C(COC(=O)C1CCN(S(=O)(=O)c2cccs2)CC1)c1ccc2c(c1)OCCO2	-1	2	1	-6	15*	6	-2
CCOc1ccccc1C(=O)OCC(=O)NCCNC(=O)COC(=O)c1ccccc1OCC	-5	0	6	8	0	2	·

Assay outcomes deposited in PubChem by The Scripps Research Institute Molecular Screening Center.
